Shown are actives, neighbours in structure and some others; about 1.7% of the full set was active somewhere.
GLP1R inv ag: inverse agonists of human GLP-1 receptor | HEK293 GLP-1R CRE-luciferase, luminescence, 24 h; GLP-1R form is constitutively active | AID 624417 | P43220 | Potency, µM (top dose mostly 38.3 µM), inactives show at the top dose activity change, negative = inhibition, actives largely listed as inhibitors | 1.6% of 410,000 active; further: on the % scale 0 is the no-effect control and ±100 the full control effect; nearly all actives have a fitted effect of over 55% in size
Target sequence (P43220 whole entry, looked up): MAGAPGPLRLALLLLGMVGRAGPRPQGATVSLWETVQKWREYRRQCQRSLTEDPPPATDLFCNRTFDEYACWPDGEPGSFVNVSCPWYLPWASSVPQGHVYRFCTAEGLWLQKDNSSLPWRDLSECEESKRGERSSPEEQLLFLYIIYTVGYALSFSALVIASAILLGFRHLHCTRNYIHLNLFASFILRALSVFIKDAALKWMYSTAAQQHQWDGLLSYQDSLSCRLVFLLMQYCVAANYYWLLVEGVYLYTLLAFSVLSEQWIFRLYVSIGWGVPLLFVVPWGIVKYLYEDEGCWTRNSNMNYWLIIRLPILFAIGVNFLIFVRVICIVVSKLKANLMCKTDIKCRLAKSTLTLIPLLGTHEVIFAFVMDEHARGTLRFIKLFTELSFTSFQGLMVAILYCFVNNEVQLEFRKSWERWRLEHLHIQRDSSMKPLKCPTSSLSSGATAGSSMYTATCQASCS
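Cells are plated, allowed 12 hours at 37 deg C, then treated with compounds for 24 hr before luciferase detection reagent is added and luminescence is read after 12 min at room temperature. The HEK293 line carries constitutively active GLP-1R with a cAMP-responsive reporter.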
GLP-1R agonist: activates the human GLP-1 receptor. P43220. 0.007% of 380,000 active. Potency, µM (doses to about 45.6 µM), for inactives: at the top dose activation, most hits filed as activators. AID 624172. HEK293 GLP-1R CRE-luciferase, luminescence, 4-6 h; cells express a hypersensitive GLP-1R form; further: % of control where 0% means no effect
GLP1R cytotox: cytotoxic in the GLP-1 receptor inverse agonist counter-screen; HEK293 cAMP-luciferase reporter cells, luminescence, 24 h; Potency, µM (titrated, usually from 38.3 µM), inactives show at the top dose activity change, negative = inhibition, usual class: inhibitors; 0.13% of 410,000 active;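 further: loss of luciferase light is scored as toxicity; on the % scale 0 is the no-effect control and ±100 the full control effect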
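Here, cytotoxicity is scored as loss of luminescence. The MLSMR collection was tested on cells seeded in medium containing 10% Nu serum, with a 24 hr compound exposure preceded by 12 hours of culture.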
RGS4 inhibitor: inhibitors of human regulator of G protein signaling 4 | Transcreener GDP fluorescence polarization, RGS4-accelerated GTP hydrolysis | Potency, µM (series often up to 114 µM), inactives show top-dose activity change, negative = inhibition, actives largely listed as inhibitors | 0.039% of 390,000 active; further: on the % scale 0 is the no-effect control and ±100 the full control effect; nearly all actives have a fitted effect of over 75% in size
Target sequence (P49798 whole entry, looked up): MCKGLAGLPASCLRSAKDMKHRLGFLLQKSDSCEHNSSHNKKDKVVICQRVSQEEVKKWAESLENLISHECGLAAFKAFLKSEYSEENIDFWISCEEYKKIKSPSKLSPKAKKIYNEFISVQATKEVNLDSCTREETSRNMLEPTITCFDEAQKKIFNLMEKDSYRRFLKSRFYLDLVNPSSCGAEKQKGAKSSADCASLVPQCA
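MLSMR compounds (23 nl, pin-transferred) preincubated 10 min at room temperature with a 500nM (2x) first reagent, then RGS4 at 900nM (2x) plus Transcreener GDP mix added; fluorescence polarization (620/688 nm) read before and after 90 min at 30 °C.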
PTHR1 ag: PTHR1 (human) receptor agonism; AID 743266; Potency, µM (doses to about 115 µM), for inactives: top-dose activation, most hits filed as activators; Q03431; HEK293 GP2 PTHR1 cells, GloSensor cAMP luminescence, 1 h; 0.075% of 410,000 active; further: nearly all actives have a fitted effect of over 55% in size
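HEK-293-derived GP2 cells expressing PTHR1 and a GloSensor cAMP reporter, 3,000/well, plated overnight, given luciferin plus IBMX (each 0.5 mM as added) for 1 h at 37 °C, then compound for 1 h at 37 °C. Luminescence was read after 15 min at room temperature.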
Starred values were filed as active, the others as inactive; i = inactive; ? = inconclusive; nt = not tested or not shown; [ ] = dose if it differs, or a comment. The call rests on the fitted dose curve; in most records, active means well fitted curve in the direction sought with a large enough effect; inconclusive means small, poorly fitted or top-dose-only effect, or another doubt; inactive means no such curve, though single readings can be large; an effect the other way counts as inactive or inconclusive. Potency means the concentration at half of the fitted maximal effect.

SMILES	GLP1R inv ag	GLP-1R agonist	GLP1R cytotox	RGS4 inhibitor	PTHR1 ag
Cc1csc(NC(=S)NC(=O)c2ccccc2)n1	3.55µM*	8.2%	?	12.5%	-13.4%
Cc1ccccc1N=Nc1ccc(O)c2ncccc12	22.3%	8.2%	-1.8%	7.7%	-56.9%
COc1cccc(C(=O)Nc2nnc(C(C)C)s2)c1	11.2µM*	-11.5%	6.7%	3.2%	-31.6%[57.5 µM]
COc1cc2c(=O)n(CCC(=O)NCC3CCCO3)c(=O)n(CC(=O)Nc3c(C)cccc3C)c2cc1OC (stereo not given)	1.0%	nt	9.1%	-3.9%	-52.1%
COc1ccc2[nH]c3c(c2c1)CCN1C(=O)C(CC(=O)NCC24CC5CC(CC(C5)C2)C4)C[C@H](C(=O)N2CCOCC2)[C@@]31C (stereo not given in full)	?	0.2%	3.1%	-5.4%	-14.2%
COC(=O)C1=C(C)N(c2ccc(OC)cc2)C(C)=C(C(=O)OC)C1c1ccccc1	8.91µM*	-1.8%	-9.0%	12.5%	-37.6%
N#CC1(Cc2ccc([N+](=O)[O-])cc2)c2ccccc2C=CN1C(=O)c1ccccc1 (stereo not given)	4.9%	-30.3%	17.9%	0.3%	-32.7%[57.5 µM]
CCC(C)N(C)Cc1cccc(C2(O)CCN(S(=O)(=O)c3ccc(F)c(C)c3)CC2)c1 (stereo not given)	2.51µM*	1.2%	?	20.8%	-23.3%
CC1CCCN(C(=O)CN(c2ccccc2)S(=O)(=O)c2ccc(F)cc2)C1 (stereo not given)	?	7.7%	-17.9%	3.3%	i
Cc1ccc(CNC(=O)c2oc3ccc(S(=O)(=O)N4CCCC(C)C4)cc3c2C)cc1 (stereo not given)	?	nt	-3.9%	12.5%	i
NC(=S)N/N=C/c1ccc2ccccc2c1	5.62µM*	-0.9%	3.16µM*	-32.6%	i
Cc1cccc(CNC(=O)c2ccc3nc(-c4ccccc4)c(-c4ccccc4)nc3c2)c1	-10.5%	nt	0.3%	-1.1%	-13.6%
O=C(Nc1ccc(Cn2cccn2)cc1)c1ccc(COc2cccc(Br)c2)cc1	5.01µM*	0.5%	-3.3%	-30.2%	-46.8%[57.5 µM]
Cc1cccc(CN2CCC(C(=O)Nc3cccc(-c4cccc(F)c4)c3)CC2)n1	10µM*	7.2%	?	-15.7%	-12.8%
O=C(CSCC(=O)N1CCCCC1)Nc1nc(-c2ccccc2)c(-c2ccccc2)s1	5.62µM*	-2.9%	-5.3%	0.1%	-46.1%
Cc1ccc(Nc2nc(-c3ccc(S(=O)(=O)N4CCCC4)cc3)cs2)cc1C	?	2.6%	-32.9%	-47.9%	-1.9%[57.5 µM]
CCCS(=O)(=O)c1nc(S(=O)(=O)c2ccc(C)cc2)c(N2CCC(C)CC2)s1	?	8.6%	2.5%	-8.6%[56.9 µM]	-12.6%
Cc1cccc(-n2c(C)cc(C(=O)C(=O)Nc3nncs3)c2C)c1	-12.6%	nt	1.6%	-10.0%	i
O=C(Nc1ncccc1O)c1ccc(Oc2ccccc2)cc1	11.4%	5.7%	-2.0%	?	-37.0%
Cc1ccc(C)c(NC(=O)C(=O)NCCc2csc3nc(-c4ccccc4C)nn23)c1	-18.3%	nt	15.0%	-9.9%	-95.9%
CCOc1cccc(CN2CCCC(N3CCN(c4cccc(Cl)c4)CC3)C2)c1O (stereo not given)	10µM*	-3.3%	-21.2%	14.0%	-8.8%
O=C(CS(=O)(=O)c1cccc2nsnc12)N1CCN(c2ccc(F)cc2)CC1	-0.3%	10.5%	-5.7%	-8.3%	-51.5%
CC(=O)c1ccc(-c2cccc([C@H]3[C@@H]4C=CC[C@@H](C)[C@@H]4C(=O)N3Cc3ccccc3)c2)cc1	10µM*	4.8%	-0.8%	-20.3%	-0.9%
Cc1ccc2[nH]c(=O)c(CN(C(=O)c3cccc(Cl)c3)C(C)(C)C)cc2c1	-2.4%	nt	2.7%	12.9%	-28.2%
CCc1cccc(NC(=O)C2CCCN(S(=O)(=O)c3cccs3)C2)c1 (stereo not given)	10µM*	18.2%	-12.0%	?	-15.0%
SMILES	GLP1R inv ag	GLP-1R agonist	GLP1R cytotox	RGS4 inhibitor	PTHR1 ag
CCCC[C@@H]1CNC(=S)N1CCc1cccc2ccccc12	3.55µM*	20.1%	-0.5%	-29.6%	-25.1%
Cc1ccc(NC(=S)N2CCC(c3ccc(C)cc3)C2)cc1 (stereo not given)	?	19.5%	-26.2%	?	i
O=C(Nc1c(-c2ccccc2)nc2ccccn12)c1cccc(F)c1	10µM*	2.8%	-7.3%	2.2%	3.4%
CCCCOc1ccc(CSCCNC(=S)Nc2ccccc2)cc1	1.78µM*	-4.2%	3.16µM*	-10.8%	-31.4%
COc1ccc(CC(=O)Nc2ccc(-c3nc4ccccc4s3)c(C)c2)cc1OC	7.0%	nt	12.0%	29.7%	-94.4%
c1ccc(CCn2nnnc2C(c2cccs2)N2CCN(Cc3ccc4c(c3)OCO4)CC2)cc1 (stereo not given)	7.08µM*	-0.8%	?	-34.0%	-13.8%
Cc1[nH]c(=S)c(C#N)c(C)c1CC(=O)c1ccc(Br)cc1	-19.0%	0.0%	-1.6%	-7.9%	14.1µM*
O=C1NN(c2ccccc2)C(=O)/C1=C\c1ccccc1	?	9.9%	-23.3%	?	-22.0%
O=C(NCc1ccccc1)c1cccc(COc2ccc3c(c2)CCC3)c1	4.47µM*	-2.4%	-4.7%	-14.9%	-7.5%
S=C(NC1CCCCC1)NN(c1ccccc1)c1ccccc1	10µM*	-2.5%	?	20.9%	-6.4%
CCc1nnc(N/N=C/c2cc(Br)c(O)cc2O)n1N	1.2%	-7.1%	-23.7%	-38.1%	i
Cc1cc2occ(CC(=O)N(C)CC(=O)Nc3ccccc3Br)c2cc1C	?	2.8%	-12.3%	8.9%	-41.5%
CC(C)(C)OC(=O)N(CCc1ccccc1)Cc1ccccc1OCc1ccc(NC(=O)C2CCC2)cc1	3.55µM*	-2.3%	1.9%	-12.7%	-14.0%
CCc1ccc(NC(=O)c2nc3nc(C)cc(C(F)F)n3n2)cc1	4.5%	nt	-1.6%	1.5%	i
CC(/C=N/NC(=O)c1cccc(F)c1)=C\c1ccccc1	10µM*	-5.7%	0.0%	?	-16.8%
Cn1c(=O)c(=O)n(C)c2cc(S(=O)(=O)N3CCC(Cc4ccccc4)CC3)ccc21	-1.1%	-1.8%	-9.3%	?	i
CC(C)Oc1cc(F)ccc1-c1cc(C(=O)Nc2ccccc2)[nH]n1	11.2µM*	28.5%	-2.0%	nt	-13.1%
Cc1cc(C)cc(Nc2nc(-c3ccc(S(=O)(=O)N4CCCC4)cc3)cs2)c1	3.55µM*	1.4%	-17.8%	-20.2%	-63.9%
CCCNC(=O)C1(C)CCCN(Cc2ccccc2Cl)C1 (stereo not given)	-15.0%	17.6%	0.4%	nt	i

Source: PubChem BioAssay (National Center for Advancing Translational Sciences (NCATS))
